From PubChem BioAssay (NCATS)
Inconclusive results are not listed. Values without a mark were called inactive. The call rests on the fitted dose curve; in most records, active means well fitted inhibition curve with a large enough effect; inconclusive means small, poorly fitted or top-dose-only effect; inactive means flat fitted curve, though single readings scatter.

Assay: qHTS to identify inhibitors of the type 1 interferon - major histocompatibility complex class I in skeletal muscle: primary screen against the NCATS Pharmaceutical Collection (AID 1347407)
Details: human skeletal muscle cells, IFN-b-induced MHC-I HiBiT luminescence, 24 h; series mostly up to 45.9 µM; activity change, negative = inhibition: at the top concentration
Text: Assay Submitter (PI): Travis B. Kinder Ph.D. & James Inglese Ph.D.
Assay Development and Screening Technology Laboratory (ADST)
National Center for Advancing Translational Sciences (NCATS), Rockville, MD
National Institute of Health (NIH), Bethesda, Maryland
Idiopathic inflammatory myopathies, collectively referred to as myositis, are a group of rare autoimmune diseases characterized by skeletal muscle inflammation, weakness, and usually accompanied by systemic pathologies of the skin, lungs, or vasculature. Current immunosuppressive therapies and glucocorticoids are often not curative and are accompanied by harsh side effects, especially in children with juvenile myositis. We initiated a drug repurposing and development program to identify more targeted, less toxic therapeutics to treat myositis. Although its cause is not known, muscle from a subset of patients have an abundance of the inflammatory type 1 interferon (IFN) and a down-stream product major histocompatibility complex class I (MHC class I), which are both thought to contribute to damage and weakness. We conducted quantitative high throughput screening on 6,576 compounds (4,679 unique) through a series of cell-based assays to identify those that inhibit the IFN-stimulated expression of MHC class I in muscle precursor cells (myoblasts). The compound identification and evaluation strategy utilized a primary screen with reporter-tagged MHC class I in genome-engineered myoblasts, ATP content counter screen for viability, HLA-ABC immunofluorescence secondary screen, and HLA-B RT-qPCR tertiary screen.
The primary screen utilized CRISPR/Cas9 genome-engineering of immortalized human myoblasts, C25cl48, where a pro-luminescent reporter HiBit was fused to the C-terminus of endogenous MHC class I allele HLA-B*08:01 (HLA-B HiBit myoblasts). HiBit is an 11 amino acid fragment of NanoLuc luminescent reporter (Promega Corporation), and when complexed to the larger LgBit fragment, the reconstituted enzyme produces light in the presence of furimazine substrate (Schwinn et al., 2018). Briefly, HLA-B HiBit myoblasts were plated into 1536-well plates, treated with 4.0 ng/ml human IFN-beta and 2,816 compounds from the NCATS Pharmaceutical Collection (NPC) that contains all drugs approved in the US, EU, and Japan (Huang et al., 2011) in an 8-point, 1:5 titration with a high final concentration of 46 uM. After 24 hrs of treatment, cells were assayed by Nano-Glo HiBiT Lytic Detection System (Promega) and luminescence measured by a ViewLux 1430 Ultra HTS (Perkin Elmer).
Huang R, Southall N, Wang Y, Yasgar A, Shinn P, Jadhav A, Nguyen D-T, Austin CP. 2011. The NCGC pharmaceutical collection: a comprehensive resource of clinically approved drugs enabling repurposing and chemical genomics. Sci Transl Med 3:80ps16. doi:10.1126/scitranslmed.3001862
Schwinn MK, Machleidt T, Zimmerman K, Eggers CT, Dixon AS, Hurst R, Hall MP, Encell LP, Binkowski BF, Wood K V. 2018. CRISPR-Mediated Tagging of Endogenous Proteins with a Luminescent Peptide. ACS Chem Biol 13:467-474. doi:10.1021/acschembio.7b00549
PROTOCOL TABLE (as described by Inglese et al., 2007)
SEQUENCE No. (e.g., 1, 2, 3, etc.); […] (e.g., Cells, Incubation, Reagent, etc.); VALUE; DESCRIPTION
1a; Cells; 5 uL; Use a Multidrop Combi (Thermo Scientific) to seed 350 cells/well into nine Greiner 1536 well white/solid bottom, high base, TC plates in 5 ul/well of iHSKM growth medium (GM) without dexamethasone into columns 1+2. Add metal lids with gas-exchange holes
1b; Cells; 5 uL; Use a Multidrop Combi (Thermo Scientific) to seed 350 cells/well into nine Greiner 1536 well white/solid bottom, high base, TC plates in 5 ul/well of iHSKM GM without dexamethasone + 4 ng/ml IFN-b into columns 3 - 48. Add metal lids with gas-exchange holes
2; Incubate; 1 hr; Incubate at 37 C, 5% CO2, 95% RH
[…]
On the % scale 0 is the no-effect control and ±100 the full control effect.

Row | SMILES | activity change, negative = inhibition
1 | O=C(Cn1ccnc1[N+](=O)[O-])NCCO | 8.67%
2 | CC(=O)Nc1cccc(O)c1 | -1.04%
3 | CCN(CC)S(=O)(=O)c1ccc(C(=O)O)cc1 | 1.78%
4 | CCCCCC(C)N (stereo not given) | -4.31%
5 | O=C(O)/C=C/c1ccc(Cn2ccnc2)cc1 | -0.517%
6 | CO[C@@]1(NC(=O)C(C(=O)O)c2ccc(O)cc2)C(=O)N2C(C(=O)O)=C(CSc3nnnn3C)CO[C@@H]21 (stereo not given in full) | -10.3%
7 | C[C@@H]1CCC[C@H](C)N1 | 12.2%
8 | O=C(c1ccccc1)C(O)c1ccccc1 (stereo not given) | 2.5%
9 | CC1(c2ccccc2)OC(C(=O)O)=CC1=O (stereo not given) | -1.89%
10 | Cc1cccc(C(=O)O)c1O | 2.92%
11 | CC[N+](C)(CC)CCOC(=O)C1c2ccccc2Oc2ccccc21 | -10.1%
12 | CN1CCN(C(=O)C2CCCCC2)CC1 | 9.96%
13 | O=C(O)c1cc(=O)c2ccccc2o1 | -9.39%
14 | CCCOC(=O)c1ccc(N)cc1 | -0.696%
15 | CC(C)=CCC/C(C)=C/CO | -2.15%
16 | C[C@@H](c1ncncc1F)C(O)(Cn1cncn1)c1ccc(F)cc1F (stereo not given in full) | -4.88%
17 | CCOc1ccccc1O[C@H](c1ccccc1)[C@H]1CNCCO1 | -1.64%
18 | CCCCCC(N)=O | -7.02%
19 | C=CCSCC1Nc2cc(Cl)c(S(N)(=O)=O)cc2S(=O)(=O)N1 (stereo not given) | -10.3%
20 | CC(N)CCCC(C)(C)O (stereo not given) | -5.32%

Row | SMILES | activity change, negative = inhibition
21 | O=C1CC[C@@H](C(=O)O)N1 | 27.3%
22 | CC(C(=O)O)c1ccc2c(c1)Cc1cccnc1O2 (stereo not given) | -1.37%
23 | COC(=O)c1ccccc1C(=O)c1ccc(OCCN2CCCCC2)cc1 | 38.5%
24 | Cc1onc(-c2ccccc2)c1-c1ccc(S(N)(=O)=O)cc1 | 8.05%
25 | CN1C(C)(C)CCCC1(C)C | 0.365%
26 | CCCCCCCCCCCCCCCCC(C(=O)O)C(O)(CC(=O)O)C(=O)O (stereo not given) | -12.3%
27 | Cc1cccc(Nc2ccccc2C(=O)O)c1C | -8.29%
28 | O=C(/C=C/c1ccccc1)OCc1ccccc1 | 14.1%
29 | CC(CSC(=O)c1ccccc1)C(=O)N1C[C@@H](Sc2ccccc2)C[C@H]1C(=O)O (stereo not given in full) | 0.115% [at 19 µM]
30 | O=c1[nH]c(=O)c2ccccc2o1 | 13.3%
31 | Cc1cc(OI)c(C(C)C)cc1-c1cc(C(C)C)c(OI)cc1C | 21.7%
32 | Cc1cc(-n2nc3ccc(Cl)cc3n2)c(O)c(C(C)(C)C)c1 | -7.39%
33 | CCOC(N)=O | -1.51%
34 | O=C(O)Cc1ccc(CCNS(=O)(=O)c2ccc(Cl)cc2)cc1 | -0.541%
35 | CCOc1ccc(C(=O)OCCN(CC)CC)cc1 | -0.0853%
36 | CCCCCCCCCCC(CO)CCCCCCCC (stereo not given) | -14.7%
37 | CCN1CC(CCN2CCOCC2)C(c2ccccc2)(c2ccccc2)C1=O (stereo not given) | 6.57%
38 | Cc1c(I)c(=O)n(-c2ccccc2)n1C | -1.78%
39 | O=C(NCC(O)CO)c1c(I)c(C(=O)NCC(O)CO)c(I)c(N(CCO)C(=O)CO)c1I (stereo not given) | -15.3%
40 | CC(=O)OCC(COC(C)=O)OC(C)=O | 3.11%
